# Results published in PubChem BioAssay (EPA / NIEHS).
# Results filed as inconclusive are left out. Activity calls are given as the source filed them. How the source made its calls: active means hit-call score of the fitted dose curve at least 0.9, where 1 is the maximum; inconclusive means response in the unintended direction; inactive means score below 0.9.
# Molecular target: Retinoic acid receptor RXR-alpha (Homo sapiens) (UniProt P19793)
# Test: OT_NURR1_NURR1RXRa_0480: Odyssey Thera (OT) 8-hour HEK293T Protein Complementation Assay for Nurr1/retinoid X receptor (RXR) (AID 2283385)
# Outline: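 8 h compound exposure, HEK293T; Nurr1/RXRα fragment complementation; fluorescence intensity; positive fitting direction vs DMSO baseline.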
# Retinoic acid receptor RXR-alpha (Homo sapiens), sequence (P19793 whole entry, looked up): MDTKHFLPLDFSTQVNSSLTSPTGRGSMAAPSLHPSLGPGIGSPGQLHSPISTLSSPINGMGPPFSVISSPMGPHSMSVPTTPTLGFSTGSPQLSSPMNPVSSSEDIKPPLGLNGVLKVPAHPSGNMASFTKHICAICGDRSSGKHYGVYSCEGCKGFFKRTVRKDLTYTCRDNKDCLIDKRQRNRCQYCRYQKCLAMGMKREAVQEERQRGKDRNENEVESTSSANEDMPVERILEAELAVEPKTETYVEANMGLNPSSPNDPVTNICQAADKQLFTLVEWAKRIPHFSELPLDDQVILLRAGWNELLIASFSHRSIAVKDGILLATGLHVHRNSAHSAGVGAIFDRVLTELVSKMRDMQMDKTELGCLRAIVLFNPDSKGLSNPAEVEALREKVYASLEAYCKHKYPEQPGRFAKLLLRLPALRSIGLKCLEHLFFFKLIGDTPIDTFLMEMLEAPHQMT
row,SMILES,outcome
1,CCOP(=S)(OCC)SCCSCC,inactive
2,CCNc1nc(Cl)nc(NC(C)(C)C#N)n1,inactive
3,CNC(=O)ON=C(SC)C(=O)N(C)C,inactive
4,S=C1NCCN1,inactive
5,CCOP(=S)(OCC)Oc1ccc([N+](=O)[O-])cc1,inactive
6,CC(C1CC1)C(O)(Cn1cncn1)c1ccc(Cl)cc1 (stereo not drawn),inactive
7,CCCOc1nn(C(=O)NS(=O)(=O)c2ccccc2C(=O)OC)c(=O)n1C,inactive
8,CC(C)=CC1C(C(=O)OCN2C(=O)C3=C(CCCC3)C2=O)C1(C)C (stereo not drawn),inactive
9,CC(=NC#N)N(C)Cc1ccc(Cl)nc1,inactive
10,CCC(=NOC/C=C/Cl)C1=C(O)CC(C2CCOCC2)CC1=O (stereo not drawn),inactive
11,C[N+]1(C)CCCCC1,inactive
12,O=c1ccc(=O)[nH][nH]1,inactive
13,C#CC(C)(C)NC(=O)c1cc(Cl)cc(Cl)c1,inactive
14,COP(=O)(NC(C)=O)SC (stereo not drawn),inactive
15,Nc1c(Cl)cc([N+](=O)[O-])cc1Cl,inactive
16,COP(=O)(OC)SCn1c(=O)oc2cc(Cl)cnc21,inactive
17,CSc1nc(NC(C)C)nc(NC(C)C)n1,inactive
18,CNC(=O)ON=C(C)SC,inactive
19,COc1cc(OC)nc(Sc2cccc(Cl)c2C(=O)O)n1,inactive
20,CCCCN(CC)c1c([N+](=O)[O-])cc(C(F)(F)F)cc1[N+](=O)[O-],inactive
21,CN(C)NC(=O)CCC(=O)O,inactive
22,CCOC(=O)COc1cc(-c2nn(C)c(OC(F)F)c2Cl)c(F)cc1Cl,inactive
23,CN(C)C(=O)Nc1cccc(C(F)(F)F)c1,inactive
24,CCc1cccc(C)c1N(C(=O)CCl)C(C)COC (stereo not drawn),inactive

# Molecular target: Retinoic acid receptor RXR-alpha (Homo sapiens) (UniProt P19793)
# Test: OT_NURR1_NURR1RXRa_1440: Odyssey Thera (OT) 24-hour HEK293T Protein Complementation Assay for Nurr1/retinoid X receptor (RXR) (AID 2283386)
# Outline: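 Interaction of Nurr1 with RXRα brings fused reporter fragments together in human HEK293T cells, restoring a functional reporter. Fluorescence intensity is measured 24 h after chemical treatment, and values are analysed in the positive direction against DMSO.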
SMILES,outcome,AC50
CCC(=O)Nc1ccc(Cl)c(Cl)c1,inactive,–
CCNc1nc(Cl)nc(NC(C)(C)C#N)n1,inactive,–
CNC(=O)ON=C(SC)C(=O)N(C)C,inactive,–
S=C1NCCN1,inactive,–
CCc1cnc(C2=NC(C)(C(C)C)C(=O)N2)c(C(=O)O)c1 (stereo not drawn),inactive,–
CCOP(=S)(OCC)Oc1ccc([N+](=O)[O-])cc1,inactive,–
CCCOc1nn(C(=O)NS(=O)(=O)c2ccccc2C(=O)OC)c(=O)n1C,inactive,–
CC(C)=CC1C(C(=O)OCN2C(=O)C3=C(CCCC3)C2=O)C1(C)C (stereo not drawn),inactive,–
O=[N+]([O-])c1cc(C(F)(F)F)c(Cl)c([N+](=O)[O-])c1Nc1ncc(C(F)(F)F)cc1Cl,–,641 nM (active)
CC(=NC#N)N(C)Cc1ccc(Cl)nc1,inactive,–
CCC(=NOC/C=C/Cl)C1=C(O)CC(C2CCOCC2)CC1=O (stereo not drawn),inactive,–
CC(C)[C@H](C(=O)O[C@H](C#N)c1cccc(Oc2ccccc2)c1)c1ccc(Cl)cc1,inactive,–
C[N+]1(C)CCCCC1,inactive,–
O=c1ccc(=O)[nH][nH]1,inactive,–
COP(=O)(NC(C)=O)SC (stereo not drawn),inactive,–
CC[C@H](C)[C@H]1O[C@]2(C=C[C@@H]1C)C[C@@H]1C[C@@H](C/C=C(\C)[C@@H](O[C@H]3C[C@H](OC)[C@@H](O[C@H]4C[C@H](OC)[C@@H](NC)[C@H](C)O4)[C@H](C)O3)[C@@H](C)/C=C/C=C3\CO[C@@H]4[C@H](O)C(C)=C[C@@H](C(=O)O1)[C@]34O)O2,inactive,–
Nc1c(Cl)cc([N+](=O)[O-])cc1Cl,inactive,–
CSc1nc(NC(C)C)nc(NC(C)C)n1,inactive,–
CCOP(=S)(OCC)Oc1ccc2c(C)c(Cl)c(=O)oc2c1,inactive,–
CNC(=O)ON=C(C)SC,inactive,–
COc1cc(OC)nc(Sc2cccc(Cl)c2C(=O)O)n1,inactive,–
CCCCN(CC)c1c([N+](=O)[O-])cc(C(F)(F)F)cc1[N+](=O)[O-],inactive,–
CN(C)NC(=O)CCC(=O)O,inactive,–
CC1=NNC(=O)N(/N=C/c2cccnc2)C1,inactive,–
CCOC(=O)COc1cc(-c2nn(C)c(OC(F)F)c2Cl)c(F)cc1Cl,inactive,–
CN(C)C(=O)Nc1cccc(C(F)(F)F)c1,inactive,–
Cc1nn(-c2cc(NS(C)(=O)=O)c(Cl)cc2Cl)c(=O)n1C(F)F,inactive,–
CCc1cccc(C)c1N(C(=O)CCl)C(C)COC (stereo not drawn),inactive,–

# Molecular target: Peroxisome proliferator-activated receptor gamma (Homo sapiens) (UniProt P37231)
# Test: OT_PPARg_PPARgSRC1_0480: Odyssey Thera (OT) 8-hour Protein-Complementation Assay for Peroxisome Proliferator-activated Receptor Gamma / SRC-1 Co-activator (AID 2283387);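 further: nuclear to cytoplasmic split Venus YFP fluorescence ratio reporting PPARg SRC-1 interaction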
# Outline: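 Split-YFP (IFP1/IFP2) PPARg/SRC-1 reporter, HEK293T, 37 °C, 5% CO2; 8 h compound; formaldehyde fix + Draq5; high-content imaging, N/C ratio, ≥350 cells/image, positive direction vs DMSO.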
# Peroxisome proliferator-activated receptor gamma (Homo sapiens), sequence (P37231 whole entry, looked up): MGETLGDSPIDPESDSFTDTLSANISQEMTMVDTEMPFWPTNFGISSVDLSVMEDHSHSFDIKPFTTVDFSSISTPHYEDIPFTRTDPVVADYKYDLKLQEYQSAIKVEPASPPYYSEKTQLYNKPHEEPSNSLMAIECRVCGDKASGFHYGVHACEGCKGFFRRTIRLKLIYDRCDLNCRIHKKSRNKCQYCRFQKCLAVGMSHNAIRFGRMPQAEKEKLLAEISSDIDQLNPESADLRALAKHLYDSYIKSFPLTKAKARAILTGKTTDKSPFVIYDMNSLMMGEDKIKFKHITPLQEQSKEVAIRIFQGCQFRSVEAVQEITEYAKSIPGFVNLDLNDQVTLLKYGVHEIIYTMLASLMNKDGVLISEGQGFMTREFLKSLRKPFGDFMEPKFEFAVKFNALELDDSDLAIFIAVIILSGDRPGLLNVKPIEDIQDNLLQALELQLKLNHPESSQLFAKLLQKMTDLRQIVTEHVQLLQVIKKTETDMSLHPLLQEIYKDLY
row,SMILES,outcome
1,CCOP(=S)(OCC)SCCSCC,inactive
2,CNC(=O)ON=C(SC)C(=O)N(C)C,inactive
3,CCOP(=S)(OCC)Oc1ccc([N+](=O)[O-])cc1,inactive
4,CC(C1CC1)C(O)(Cn1cncn1)c1ccc(Cl)cc1 (stereo not drawn),inactive
5,CCCOc1nn(C(=O)NS(=O)(=O)c2ccccc2C(=O)OC)c(=O)n1C,inactive
6,O=[N+]([O-])c1cc(C(F)(F)F)c(Cl)c([N+](=O)[O-])c1Nc1ncc(C(F)(F)F)cc1Cl,inactive
7,CCC(=NOC/C=C/Cl)C1=C(O)CC(C2CCOCC2)CC1=O (stereo not drawn),inactive
8,CC(C)[C@H](C(=O)O[C@H](C#N)c1cccc(Oc2ccccc2)c1)c1ccc(Cl)cc1,inactive
9,N#CSCSC#N,inactive
10,COP(=O)(NC(C)=O)SC (stereo not drawn),inactive
11,CSc1nc(NC(C)C)nc(NC(C)C)n1,inactive
12,CNC(=O)ON=C(C)SC,inactive
13,CCCCN(CC)c1c([N+](=O)[O-])cc(C(F)(F)F)cc1[N+](=O)[O-],inactive
14,CN(C)NC(=O)CCC(=O)O,inactive
15,Cc1nn(-c2cc(NS(C)(=O)=O)c(Cl)cc2Cl)c(=O)n1C(F)F,inactive
16,CCc1cccc(C)c1N(C(=O)CCl)C(C)COC (stereo not drawn),inactive
